# Assay outcomes from PubChem.
# Sampled rows, rich in hits. Any-hit rate of the full collection: about 3.5%.
# GPR151 ag = activates the human receptor GPR151 | Q8TDV0 | PathHunter beta-arrestin GPR151 cells, luminescence | 650,000 tested, 1% active | activation, % at 11.2 µM | AID 1508602; in the data active = activation above about 4.9%;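 note: 0% = median of compound wells and 100% = cells with positive control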
# Target sequence (Q8TDV0 whole entry, looked up): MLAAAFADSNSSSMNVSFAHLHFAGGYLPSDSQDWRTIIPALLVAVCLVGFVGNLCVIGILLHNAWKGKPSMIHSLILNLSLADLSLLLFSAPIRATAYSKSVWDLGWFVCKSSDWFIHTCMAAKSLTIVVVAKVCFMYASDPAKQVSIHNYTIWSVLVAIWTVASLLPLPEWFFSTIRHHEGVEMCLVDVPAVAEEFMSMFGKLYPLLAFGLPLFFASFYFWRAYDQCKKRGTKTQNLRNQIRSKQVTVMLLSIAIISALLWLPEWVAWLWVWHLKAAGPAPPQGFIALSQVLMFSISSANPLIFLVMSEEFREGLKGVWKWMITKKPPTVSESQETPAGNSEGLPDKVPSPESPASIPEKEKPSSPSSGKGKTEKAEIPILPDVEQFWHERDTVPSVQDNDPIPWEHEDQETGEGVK
# FBW7 activator = human FBW7 E3 ligase activation, primary screen. AlphaScreen FBW7–phospho-cyclin E peptide binding, activator screen. Q969H0. 650,000 tested, 0.13% active. normalized activity (activation), % at 26.1 µM; in the data active = normalized activity above about 1.9%;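 note: purified mutant Fbw7 with reduced substrate affinity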
# MITF inh = inhibitors of human MITF; O75030; 650,000 tested, 0.91% active; inhibition, % at 2.6 µM; AID 1259374; AlphaScreen MITF homodimerization, bead proximity signal; in the data active = inhibition above about 50%;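 note: 0% = vehicle wells with protein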
# TEAD-YAP block = TEAD-YAP interaction inhibition. inhibition, % at 9.12 µM. HEK-TIYL cells, TEAD-Gal4/YAP UAS-luciferase luminescence. AID 1259422. 640,000 tested, 1.4% active; in the data active = inhibition above about 32%;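 note: 0% = median of test compound wells and 100% = reference inhibitor wells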
# GPR151 conf act = human GPR151 activation, confirmation screen; GPR151 PathHunter beta-arrestin cells, luminescence, 90 min; % of EA-reagent control over plate median; activation, % at 11.2 µM; 6,700 tested, under 10 active; shares compounds with GPR151 ag;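 active = mean percent activation across replicates above the confirmation screen cutoff of 4.91%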
# GPR119 ag = activates human GPR119 in a GPR151 counter-screen; shares compounds with GPR151 ag; GPR119 PathHunter beta-arrestin cells, luminescence, 90 min; 0 = compound-well median, 100 = enzyme-acceptor control; activation, % at 11.2 µM; 6,700 tested, 0.3% active; AID 1508611;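 active = mean percent activation in the counterscreen above 29.09%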;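 note: counterscreen on off-target GPR119 to flag nonselective hits from the GPR151 activator screen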
# * marks the source's active call; other numbers are inactive results; / = no result given.
SMILES,GPR151 ag,FBW7 activator,MITF inh,TEAD-YAP block,GPR151 conf act,GPR119 ag
Cc1oc(-c2ccc(Cl)cc2)nc1CS(=O)CC(=O)NC(C)C (stereo unspecified),9.4*,0.0,5.6,3.1,-0.5,-9.2
Cc1nc2c(C(=O)NC3CCCC3)cnn2c(C)c1Cc1ccc(F)cc1,1.5,-0.1,-10.4,-4.5,/,/
Cc1ccc(S(=O)(=O)Nc2ccc3oc4c(c3c2)C(=O)CCC4)cc1[N+](=O)[O-],-1.7,-0.1,5.4,5.0,/,/
Cc1ccc(C(=O)CSc2nnc(-c3ccccc3N)n2C)cc1,5.9*,0.0,-3.7,-10.2,0.0,-7.1
COc1cccc(CNc2nn[nH]n2)c1OC,8.4*,0.0,11.8,7.6,-1.0,-6.6
CCOC(=O)COc1ccc(/C=C2\C=C(c3ccc(Br)cc3)OC2=O)cc1OC,13.2*,0.1,-13.5,6.5,1.8,13.9
CS(=O)(=O)NCc1nnc(SCc2ccc(F)cc2)n1-c1ccc(F)cc1,0.0,0.1,7.0,10.8,/,/
O=C(c1cccnc1)N1CCN(Cc2ccccc2)CC1,0.8,-0.1,47.3,8.8,/,/
COc1nn(C)cc1C(=O)NCC(=O)NCc1ccc(OCc2ccccc2)cc1,-1.5,0.3,12.3,2.4,/,/
COc1ccc(C)cc1-n1cnc2cc(C(=O)O)ccc21,7.7*,0.1,3.8,-3.7,-0.6,2.7
N#Cc1ccccc1CSc1ncnc2sccc12,5.1*,0.2,4.5,1.4,1.4,11.1
CCc1sc(C(=O)NCc2ccccc2OC)cc1C,5.5*,0.2,-3.7,1.2,-0.4,13.5
CCCOc1ccc(/C=N/NC(=O)c2n[nH]c(=O)c3ccccc23)cc1OC,-1.8,0.1,2.4,-6.2,/,/
O=C(NCC1CCCN(C(=O)C2CCCC2)C1)c1ccc(F)cc1 (stereo unspecified),7.3*,0.2,-9.2,5.3,0.7,1.8
O=[N+]([O-])c1ccccc1/C=C/CN1CCN(CCOCCO)CC1,5.4*,-0.3,49.1,5.2,0.1,4.5
Cn1ccnc1N1CCN(C(=O)c2cccc(F)c2)CC1,5.1*,0.1,9.2,4.7,-1.1,-12.5
CC(=O)NC(=S)Nc1ccc(S(=O)(=O)N(C)Cc2ccccc2)cc1,-0.8,-0.2,11.3,12.2,/,/
COc1ccc(CN2CCN(c3ccc([N+](=O)[O-])cc3)CC2)cc1O,6.7*,0.1,49.5,36.4*,0.2,18.2
CC(COc1ccc2ccccc2c1)Nc1cc(Cl)ncn1 (stereo unspecified),-0.6,0.1,17.5,1.7,/,/
Cc1ccc(NC(=O)NCC2CCCN2S(=O)(=O)c2ccc(C)cc2)cc1 (stereo unspecified),5.8*,0.1,0.4,-35.4,-0.8,-17.6
COc1cc(C=O)ccc1Oc1nc2ccccc2n2cnnc12,5.8*,0.0,9.2,1.0,0.9,14.6
CCCCOc1ccc(C(=O)Nc2sc(C)c(C)c2C#N)cc1,8.3*,-0.1,-2.3,-5.5,-0.6,8.1
O=C(NC(=S)Nc1cccc(-c2nc3ncccc3o2)c1)c1ccc(F)cc1,0.0,-0.2,-2.5,7.0,/,/
COc1ccc(NC(=O)c2c(NC(=O)c3cccs3)sc3c2CCC(C)C3)cc1 (stereo unspecified),0.1,-0.1,-12.8,-2.8,/,/
CC1CCCN(CCCNC(=O)c2ccc3c(c2)NC(=O)C(N2CCOCC2)S3)C1 (stereo unspecified),6.2*,-0.2,-3.9,-2.3,0.2,-3.5
SMILES,GPR151 ag,FBW7 activator,MITF inh,TEAD-YAP block,GPR151 conf act,GPR119 ag
Cc1c(Cl)cccc1NC(=O)C(=O)NCCO,5.2*,0.2,-2.1,-11.0,-0.2,2.5
CN(C)CCNC(=S)Nc1ccc(C(=O)O)cc1,10.2*,0.1,-3.3,0.4,0.2,-3.9
COC(=O)c1ccc(NC(=O)C23CC4CC(C2)CC(n2nnc(C)n2)(C4)C3)cc1,0.5,0.0,-0.7,-7.5,/,/
Brc1cccc(CN2CCN(Cc3ccccn3)CC2)c1,-1.3,-0.1,45.1,-3.3,/,/
CN1C(=O)c2ccc(C(=O)Nc3ccccc3I)cc2C1=O,5.2*,-0.1,5.7,9.2,-0.1,-1.3
COC(=O)c1c(NC(=S)NN2CCN(C)CC2)sc2c1CCC2,4.6,-0.1,-2.5,6.0,/,/
O=C(N/N=C\c1c[nH]c2ccccc12)c1ccc(O)cc1,-0.3,0.1,0.8,-2.5,/,/
O=C(CC1Sc2ccccc2NC1=O)NCc1ccc2c(c1)OCO2 (stereo unspecified),7.3*,0.0,1.0,2.4,-0.9,-10.6
